In PubChem BioAssay (Tox21) one finds Potency and viability change, negative = cytotoxic data, which are given here for 40 compounds.

Inconclusive results are not listed. Where a call stands in place of a potency, no number is given. The source made the active and inactive calls. Calls follow the shape of the dose curve; as a rule, active = well fitted cell-killing curve with a large enough effect in the repeat runs; inconclusive = weak or mixed curves, or effect the other way; inactive = flat fitted curve, though single readings scatter.
Potency is read from the fitted curve at half-maximal effect.

A short description of the assay: qHTS assay to identify small molecule antagonists of the androgen receptor (AR) signaling pathway using the MDA cell line in the presence of 0.5 nM R1881 - cell viability counter screen (AID 1259242). Also: nearly all actives have a fitted effect of over 45% in size. To be noted: MDA-kb2 viability, CellTiter-Fluor protease fluorescence, 16 h; series mostly up to 92.4 µM. The text has this: U.S. Tox21 Program National Center for Advancing Translational Sciences [NCATS] NIH Chemical Genomics Center [NCGC] U.S. Environmental Protection Agency [EPA] National Institutes of Environmental Health Sciences [NIEHS] National Toxicology Program [NTP] U.S. Food and Drug Administration [FDA] Tox21 Assay Overview: Androgen receptor (AR) is an important member of the nuclear receptor family. Its signaling plays a critical role in AR-dependent prostate cancer and other androgen related diseases. Considerable attention has been given in the past decades to develop methods to study and screen for the environmental chemicals that have the potential to interfere with metabolic homeostasis, reproduction, developmental and behavioral functions. Therefore AR binding assay for screening androgen antagonists can be used to identify potential endocrine disruptors. MDA-kb2 cells (from ATCC, deposited by Wilson et al.) were used to screen for AR inhibitors against Tox21 compound libraries. These cells are human breast carcinoma cells that were stably transfected with a luciferase reporter gene under control of the MMTV promoter that contains response elements for both androgen receptor (AR) and glucocorticoid receptor (GR). The current screening for identification of AR inhibitors against Tox21 libraries used lower concentration of (0.5 nM) R1881 as a stimulator. The cytotoxicity of the Tox21 compound libraries against MDA-kb2 cell line was tested by measuring live-cell protease activity using CellTiter-Fluor assay in the same wells.
Tox21 Assay Protocol Summary: MDA-kb2 cells (cells cultured without CO2) were dispensed at 3,000 cells/well in 4 uL of culture medium into white wall/solid-bottom 1536-well plates (Corning Life Sciences, Corning, NY) using a Multidrop Combi (ThermoFisher Scientific, Waltham, MA) dispenser. After the assay plates were incubated at a 37C and 0% CO2 for 5 hr, 23 nL of compounds dissolved in DMSO, positive controls or DMSO only was transferred to the assay plate by a Pintool station (Kalypsys, San Diego, CA). The transfer of compounds was followed by the addition of 1 uL of 0.5 nM (final concentration) agonist (R1881)/culture medium using a Flying Reagent Dispenser (FRD, Aurora Discovery, San Diego, CA). The plates were incubated at 37C and 0% CO2 for 16 hr. For cytotoxicity assay, 1 uL of CellTiter-Fluor reagent (Promega Corporation, Madison, WI) was added to each well using the FRD and after 30 min incubation at 37C and 0% CO2, The fluorescence intensity was measured using ViewLux plate reader (PerkinElmer, Shelton, CT).
(qHTS replaces the single test concentration by a dilution series.)
Turning to `O=C1OC(=O)C2C3C=CC(C3)C12` (stereo not given), the Potency entry was “inactive”. In the case of `Cc1cccc(Nc2ccccc2)c1`, the Potency result was “inactive”. As to `CCCCC(=O)OCC(=O)[C@H]1[C@H](C)C[C@H]2[C@@H]3C[C@H](F)C4=CC(=O)C=C[C@]4(C)[C@@]3(F)[C@@H](O)C[C@@]21C`, the Potency result is “inactive”.

Turning to `NCCCN1CCOCC1`, the Potency result is “inactive”. For `COc1cc(C(=O)OCCCN2CCCN(CCCOC(=O)c3cc(OC)c(OC)c(OC)c3)CC2)cc(OC)c1OC`, the Potency entry is “inactive”. As to `O=C(O)CNCC(=O)O`, the viability change, negative = cytotoxic is -0.633% [at 8.39 µM] (inactive). Regarding `CC1OC(=O)C(C)OC1=O` (stereo not given), the Potency result was “inactive”. As for `NC(N)=NCCC[C@H](N)C(=O)O`, the viability change, negative = cytotoxic was 3.68% [at 8.39 µM] (inactive).

On to `O=C1CCC(=O)O1`, for which the Potency result is “inactive”. Consider `CC(C)C[C@H]1C(=O)N2CCC[C@H]2[C@]2(O)O[C@](NC(=O)[C@@H]3C=C4c5cccc6[nH]c(Br)c(c56)C[C@H]4N(C)C3)(C(C)C)C(=O)N12`, for which the Potency entry is “inactive”. Take `C[N+]1(CC2COC(c3ccccc3)(C3CCCCC3)O2)CCCCC1` (stereo not given): the Potency result is “inactive”. As for `O=C1OC(CN2CCOCC2)CN1/N=C/c1ccc([N+](=O)[O-])o1` (stereo not given), the Potency result is “inactive”. For the compound `NCc1ccccc1Sc1ccccc1CO`, the Potency entry is “inactive”. Regarding `COc1ccc(C(=O)c2ccc(OC)cc2O)c(O)c1`, the Potency entry is “inactive”. `NC(=O)C(c1ccccc1)(c1ccccc1)[C@@H]1CCN(CCc2ccc3c(c2)CCO3)C1`: the Potency entry is “inactive”. Still for that read-out and setting: in the case of `O=C1CCCCCCCCCCCC(=O)OCCO1` it was “inactive”; in that of `COCCCN1CCC(NC(=O)c2cc(Cl)c(N)c3c2OCC3)CC1`, “inactive”. The same measure, in the same setting: in the case of `CCCn1cnc2c1c(=O)n(CCCCC(C)=O)c(=O)n2C` it was “inactive”; in that of `CCCCC`, “inactive”; in that of `C[N+](C)(C)CCOC(=O)CCC(=O)OCC[N+](C)(C)C`, “inactive”. As to `CCOC(=O)c1cccnc1`, the Potency entry was “inactive”. For `CC(C)(C)Cl`, the Potency entry is “inactive”. On the same count and under the same terms, then `Cc1cc(C(=O)O)ccc1[N+](=O)[O-]`, with “inactive”.

For `CCC(C)(C)CC`, the Potency entry is “inactive”. Still for that read-out and setting: then `c1cc(CCCc2ccncc2)ccn1`, with “inactive”; and `COC(C)(C)CCO`, with “inactive”.

Consider `C#C[C@]1(O)CC[C@H]2[C@@H]3CCc4cc(OC5CCCC5)ccc4[C@H]3CC[C@@]21C`, for which the Potency result is “inactive”.

With `c1ccc(-c2ccccn2)nc1`, the Potency result is “inactive”.

With `OC[C@H]1O[C@@H](OCCc2ccc(O)cc2)[C@H](O)[C@@H](O)[C@@H]1O`, the Potency result is “inactive”. Same read-out and setting: then `Cc1ncc(CO)c(C=O)c1O`, with “inactive”; and `CC[N+]1(CC)CCC(=C(c2ccccc2)c2ccccc2)C1C` (stereo not given), with “inactive”. For `CC(CSC(=O)c1ccccc1)C(=O)N1C[C@@H](Sc2ccccc2)C[C@H]1C(=O)O` (stereo not given in full), the viability change, negative = cytotoxic is 5.22% [at 19 µM] (inactive). `O=C(OCCCCCCOC(=O)c1ccccc1)c1ccccc1`: the Potency result is “inactive”. On the same count and under the same terms, in the case of `CCCCCCCCCc1ccc(OCCOCCO)cc1` it was 5.74 µM (active); in that of `CCCCCC[C@@H](O)C/C=C\CCCCCCCC(=O)OC`, “inactive”; in that of `O=C(CS)Nc1ccccc1`, “inactive”. With `COc1cc2nc(Cl)nc(N)c2cc1OC`, the Potency entry is “inactive”. For `CO[C@@H]1[C@H](OC(=O)/C=C/C=C/C=C/C=C/C(=O)O)CC[C@]2(CO2)[C@H]1[C@@]1(C)O[C@@H]1CC=C(C)C`, the Potency entry was “inactive”. In the case of `CCCOC(C(=O)OC1CCN(C)CC1)(c1ccccc1)c1ccccc1`, the Potency entry was “inactive”. For the compound `CC(C)(COC(=O)c1ccccc1)COC(=O)c1ccccc1`, the Potency entry was “inactive”.
